An excerpt weighted towards active compounds, which were near 2.6% of everything screened.
ABHD5-PLIN5 inh – blocks binding of human ABHD5 to perilipin-5; Split G. princeps luciferase complementation, luminescence, 4 h; AID 602281; Q00G26+Q8WTS1; inhibition, % at 4 µM; actives 0.78% (n = 360,000);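 active = inhibition above the mean inhibition across every tested compound plus 3 SD, cut at about 22% in these data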;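 also: 0% = DMSO only wells and the 100% control is not disclosed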
Rce1 inh – blocks yeast Ras-converting enzyme; Q03530; yeast membranes, quenched prenylated peptide cleavage fluorescence; calls only; actives 0.27% (n = 290,000);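 active = fall in fluorescence gain of 50% or more versus controls, with final raw signal at or below 3038400; inconclusive = same 50% fall but final raw signal above 3038400; inactive = fall in fluorescence gain under 50%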;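 also: plate controls were neutral control wells for no effect and wells lacking membranes for full effect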
Target sequence (Q03530 whole entry, looked up): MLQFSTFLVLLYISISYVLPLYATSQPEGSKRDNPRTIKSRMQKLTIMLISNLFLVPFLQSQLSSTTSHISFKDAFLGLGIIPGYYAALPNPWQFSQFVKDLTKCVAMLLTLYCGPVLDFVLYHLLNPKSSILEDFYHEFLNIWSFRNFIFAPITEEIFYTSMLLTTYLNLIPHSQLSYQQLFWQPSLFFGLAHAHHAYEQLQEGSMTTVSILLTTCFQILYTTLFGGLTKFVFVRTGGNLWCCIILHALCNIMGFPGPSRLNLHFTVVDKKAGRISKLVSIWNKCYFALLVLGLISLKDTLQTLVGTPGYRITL
Granule exo inh – lytic granule exocytosis inhibition; actives 0.66% (n = 360,000); AID 651702; TALL-104 LAMP-1 surface exposure, flow cytometry; cells stimulated with thapsigargin and PMA; inhibition, % at 10 µM;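 active = inhibition above about 55%, limit read from the data; inconclusive = no clear call, values can overlap the other calls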
PfM18AAP inh – blocks P. falciparum M18 aspartyl aminopeptidase; actives 1.2% (n = 290,000); recombinant PfM18AAP, H-Glu-NHMec fluorogenic cleavage; inhibition, % at 7.35 µM;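 active = inhibition above the campaign mean inhibition over all tested compounds plus 3 SD, cut at about 28% in these data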;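 also: 0% = plate median of test compound wells and 100% = 2 mM ZnCl2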
Platelet DG rel – modulates dense granule release in human platelets; inhibition, %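 (compounds screened at 7.5 µM in platelet-rich plasma)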; actives 0.22% (n = 300,000); human platelet-rich plasma, SFLLRN dense granule ATP release, luminescence; AID 1663;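 active = mean replicate score, as percent of positive control, at or above 50; inconclusive = mean below 50 but at least one replicate at or above 50; inactive = mean and every replicate below 50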
Granule exo CP1 – blocks lytic granule exocytosis | shares compounds with Granule exo inh | TALL-104 cells, LAMP-1 externalization, flow cytometry; stimulated with PMA plus thapsigargin | inhibition, % at 10 µM | actives 11% (n = 1,500) | AID 651954; in the data active = inhibition above about 60%;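 also: 0% = stimulated vehicle wells and 100% = unstimulated wells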
* hit, by the source's call; i = inactive; ? = inconclusive; . = no result shown.

SMILES	ABHD5-PLIN5 inh	Rce1 inh	Granule exo inh	PfM18AAP inh	Platelet DG rel	Granule exo CP1
O=C(OCc1ccccc1)N(CCCCN(CCCNCc1ccccc1)C(=O)OCc1ccccc1)CCCNCc1ccccc1	21	.	85*	.	.	99*
CC(C)Cc1ccc(C(C)C(N)=NCCc2ccccc2)cc1 (stereo not given)	12	i	25	14	-7	.
COC(=O)N1[C@H](C)C=C[C@]1(Cc1ccccc1)C(=O)OC	4	i	57*	.	0	-13
COc1cc(CNc2cc(C)ccc2C)cc(OC)c1OC	4	.	-3	-3	-26	.
COc1ccc(-c2oc3ncnc(NCCCN(C)C)c3c2-c2ccc(OC)cc2)cc1	10	?	69*	1	12	6
O=c1c2ccc(F)cc2sn1-c1ccccc1	72*	.	71*	.	.	100*
Cc1ccccc1NC(=O)C1C2CCCCC21 (stereo not given)	-5	i	-5	4	11	.
CCOc1cc(CNC(C)(C)CO)cc(Br)c1OCc1ccc(Cl)cc1Cl	17	i	66*	-2	0	35
NC(=O)c1cnccc1C=Cc1ccccc1	0	.	64*	.	.	-12
Cc1cccc(Cn2nc(C(C)(C)C)cc2C(=O)Nc2ccc(F)cc2)c1	-3	i	56*	-4	10	0
CCOC(=O)c1cnc2c(C)cccc2c1Nc1ccc(N2CCOCC2)cc1	.	i	.	-9	-2	.
C=C1CCC(OC(C)=O)C2(C)CCC3C(C)C(=O)OC3C12O (stereo not given)	0	i	-26	2	.	.
Cc1ccc(-c2nnc(-c3ccccc3S(=O)(=O)Cc3ccc(Cl)cc3)o2)cc1	-4	i	-3	9	-1	.
Fc1ccccc1/C=N/n1cnnc1	2	i	-6	14	1	.
COc1ccccc1-c1cc(C(F)(F)F)nc(S(=O)(=O)CCCC(=O)N2CCCCC2C)n1 (stereo not given)	18	i	64*	-1	-1	4
Cc1cccc(-c2nc(CS(=O)CC(=O)NCCc3ccc(Cl)cc3)c(C)o2)c1 (stereo not given)	12	i	58*	0	-6	-4
O=S(=O)(NC1CCCC1)c1cc(F)ccc1F	11	i	-3	3	-4	.
CC1CCCN(CCCNC(=O)C2CCCN(c3ncnc4c3nc3n4CCCCC3)C2)C1 (stereo not given)	-5	i	-6	-5	13	.
CCNCC(=O)N1c2ccccc2CCc2ccc(NC(=O)OCC)cc21	2	i	57*	-9	6	-14
COc1cccc(CN(C)CC2CCCN(CCc3ccccc3C)C2)c1 (stereo not given)	8	i	57*	1	0	-10
Oc1ccccc1N1CCN(c2ccc3ccccc3n2)CC1	-4	i	66*	21	-4	-14
CCCCCCCCN1C(=O)[C@H](CC(=O)NCCCOCCCC)C[C@@]2(C(=O)OCC)CCCC=C12	9	.	76*	.	.	52
CC1CCCCN1C(=O)CN(C)S(=O)(=O)c1cccc2nsnc12 (stereo not given)	-4	i	-1	-7	-4	.
CCOc1ccc(CCNC(=O)CN2C(=O)CCSc3ccccc32)cc1OCC	5	i	96*	-8	8	-4
CCCCN(CCCC)Cc1ccc(C(=O)NN)o1	-11	i	0	7	8	.
SMILES	ABHD5-PLIN5 inh	Rce1 inh	Granule exo inh	PfM18AAP inh	Platelet DG rel	Granule exo CP1
O=C(CCCCCCCC(=O)c1ccccc1)c1ccccc1	0	i	-5	-8	0	.
CN(C)c1ccc(C(=O)C=Cc2ccc([N+](=O)[O-])cc2)cc1	3	.	6	.	.	.
O=C(Nc1cnn(Cc2ccccc2)c1)c1cc2nc(-c3ccco3)cc(C(F)(F)F)n2n1	-1	i	96*	2	16	-5
Oc1ccccc1Nc1nc(NCc2ccco2)c2ccccc2n1	-1	i	61*	-26	13	89*
O=C(O)c1cc(-c2c[nH]c3ccccc23)nc2cc3ccccc3cc12	-2	i	-1	0	-1	.
COc1cc(C(=O)NN2C(=O)NC3(CCC(C)CC3)C2=O)ccc1OC(F)F (stereo not given)	0	.	3	.	.	.
COc1ccc(CNC(=O)N2CCN(c3ccc(F)cc3)CC2)cc1Cl	0	i	0	0	17	.
CCOc1ccc(NC(=O)C2CCCN2S(=O)(=O)c2ccc(OCC)cc2)cc1 (stereo not given)	3	i	56*	-7	-8	-5
CCCCC[C@@H](C)N1C[C@H](COCc2ccccc2)Oc2cc(N3CC[C@@H](N(C)C)C3)ccc2S1(=O)=O	8	.	74*	.	.	72*
CC(=O)NC(Cc1ccccc1)C(=O)N1CCN(C(=O)c2ccco2)CC1 (stereo not given)	7	i	1	-1	15	.
CSCC[C@H](NC(=O)N1CCn2c1nc1ccccc12)C(=O)NCc1ccc(F)cc1	2	i	7	1	-20	.
COc1ccc2c(c1)c1ncn(CCN3CCNCC3)c(=O)c1n2C	3	?	0	1	3	.
CCCCN(CCO)c1ncnc2sc(-c3ccccc3)cc12	-4	i	92*	-6	8	-10
CCOc1cc(CNC2CCCC2)cc(Cl)c1OCc1ccccc1	8	i	19	5	13	.
CN(Cc1ccccc1OCCO)CC1CCCN(CCc2ccc(Cl)cc2)C1 (stereo not given)	7	i	58*	-1	-2	-11
Oc1ccccc1CN1CCCC(N2CCN(c3cccc(C(F)(F)F)c3)CC2)C1 (stereo not given)	6	i	68*	0	11	-11
COC(=O)C1=CN(CC2CCCO2)C=C(C(=O)OC)C1c1ccsc1 (stereo not given)	6	?	3	1	0	.
Cc1cc(C)cc(N(CC(=O)NCc2ccco2)S(=O)(=O)c2ccccc2)c1	-1	i	36	0	11	.
COc1cccc(OC)c1OCCCN1CCC(Cc2ccccc2)CC1	8	i	68*	4	1	-12
Cc1ccc(-n2nnc3c(=O)oc4ccccc4c32)cc1	-1	i	94*	-6	-2	83*
O=S(=O)(NCc1ccco1)c1ccc(S(=O)(=O)N2CCCC2)cc1	7	i	2	3	7	.
Cc1ccc(/C=C2\SC(=S)N(Cc3ccccc3)C2=O)o1	-5	.	1	5	.	.
COc1ccc(C(=O)Oc2cc3c4c(c2)C(C)=CC(C)(C)N4C(=O)C3=O)cc1OC	6	i	5	-1	1	.
Cc1ccc(NC(=S)NN2CCN(C)CC2)c(C)c1	0	i	1	2	1	.
Cc1cccc(CC2CC(=O)N(C3CCCCC3)C2=O)c1 (stereo not given)	-5	i	0	-1	16	.
